Assay results from PMC5540273 (PLoS ONE, 2017).

Tested on: T1, MRCKB
T1 construct: gene CDC42BPB
Settings: concentration: 1 μM, replicates: in singlicate; n = 1
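Note: KINOMEscan kinase panel screen.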

Row | Structure (SMILES) | %Inh [%]
1 | COc1ccc(Nc2nccc(NCCNC(=O)Nc3cc(C)ccc3C)n2)cc1 [GSK1379899] | 0
2 | O=c1cc(N2CCOCC2)nc2n(Cc3cccc(Cl)c3Cl)c3ccccc3n12 [GSK2299009] | 14
3 | FC(F)(F)c1ccccc1-c1cc(-c2c[nH]nc2-c2ccccn2)ccn1 [GW679396] | 0
4 | Cn1cncc1-c1cc2c(Nc3ccc(OCc4ccccc4)cc3)ncnc2cn1 [GW281179] | 0
5 | COc1ccc(CSc2nnc(-c3ccc4c(c3)CCO4)o2)cc1 | 0
6 | CC(=O)c1cccc(NC(=O)NC2CCN(c3ccnc(Nc4ccc(F)cc4)n3)C2)c1 (centres unmarked) [GSK1379710] | 0
7 | CNc1cc(-c2ccc3c(N)n[nH]c3c2)nc(N)n1 [GSK2224810] | 8
8 | Cc1nccc(-c2c(-c3ccc(F)cc3)ncn2CCCN2CCOCC2)n1.Cl [SB-282975] | 0
9 | Cc1ccccc1-c1cc(-c2c[nH]nc2-c2ccccn2)ccn1 [GW680061] | 0
10 | COc1nccc(-c2c(-c3ccc(F)cc3)ncn2CCCN2CCOCC2)n1 [SB-282852] | 0
11 | Cc1ccc(-c2nc(Nc3ccncc3)c3ccccc3n2)s1 [GSK189015] | 21
12 | Nc1cccc(-c2ccc3c(N)n[nH]c3c2)n1 [GSK2192730] | 0
13 | COC(=O)C(NC(=O)NC1CCN(c2ccnc(Nc3ccc(F)cc3)n2)C1)c1ccccc1 (centres unmarked) [GSK1379712] | 0
14 | CN1c2ccc(-c3ccc(C(N)=O)cc3)cc2-c2[nH]ncc2S1(=O)=O | 3
